Only a selection was taken, and hits are over-represented in it overall.
KDM5B inh: blocks human KDM5B histone demethylase activity. Q9UGL1. KDM5B demethylase, FDH-coupled NADH fluorescence (FDH is formaldehyde dehydrogenase). Potency, µM (titrated, usually from 57.7 µM), usual class: inhibitors. 220,000 tested, 2.6% active. AID 1347165; active means well fitted inhibition curve with a large enough effect; further: nearly all actives have a fitted effect of over 70% in size
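Measured: NADH fluorescence change, 30 min, RT. System: KDM5BΔAP 200 nM final, H3K4me3 peptide, α-KG, Fe(II), ascorbate, NAD⁺ plus FDH, pH 7.5 HEPES. Compounds: titrated, 10 min pre-incubation with enzyme.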
Large screens that a line does not name were inactive.

O=C(OCc1cccc([N+](=O)[O-])c1)C12CC3CC(CC(O)(C3)C1)C2	none
O=C(O)c1cc2cn(C3CCCC3)cc2s1	KDM5B inh 16µM
O=S(=O)(c1cccc2nsnc12)N1CCCC1c1ccc(Cl)cc1 (stereo not given)	none
CNC(=O)c1cccc(-c2cnc(Nc3cccc(C(F)(F)F)c3)c3c2CCO3)c1	KDM5B inh 13µM
CCN(CC)CCNC(=O)CNC(=O)c1nn(-c2ccc(OC)cc2)c(=O)c2ccccc12	none
CCC(Sc1nc2nccnc2c(=O)n1CCc1ccccc1)C(=O)Nc1cccc(OC)c1 (stereo not given)	none
COc1cc(Cl)ccc1-c1cccc(COc2cnc3c(ccn3CC(=O)O)c2)c1	KDM5B inh 35µM
CN(C)C[C@@H]1CN(c2ccncn2)C[C@H]1NC(=O)Cc1c[nH]c2ccccc12	none
CSc1ccc(Nc2ncncc2-c2nc(-c3ccccc3)no2)cc1	none
Cc1cccc(NC(=O)Cn2c(N(C)Cc3ccccc3)nc(C)cc2=O)c1	none
COc1cc(/C=C(/C#N)C(=O)O)cc(Cl)c1OC(C)C	none
Cn1ccc2ccc(C(=O)N3CCN(CCOc4ccccc4)CC3)cc21	KDM5B inh 28µM
CN1CCC(NC(=O)CCc2ncc(-c3ccccc3)o2)CC1	none
CC(=O)N(CCC1(Cc2ccccc2)CCOC(C)(C)C1)Cc1ccccc1 (stereo not given)	none
Cc1ccc(NC(=O)Nc2ccc(C)n(CC(=O)NC3CCCCC3)c2=O)cc1	none
Cn1c(C(=O)NCCNC(=O)c2ccccc2F)cc2ccccc21	none
Cc1ccccc1-c1cnc2[nH]cc(CC(=O)NCc3ccccc3)c2c1	none
COc1cccc(CC(=O)N2CCC3(CC2)OC(=O)N(Cc2csc(C)n2)C3(C)c2ccccc2)c1 (stereo not given)	none
CCN1C(=O)C2CC3(CCN(Cc4ccc(F)c(F)c4)CC3)CN2C1=O (stereo not given)	none
Cc1ccc(C2c3cc(OCc4nc(C(=O)N5CCCC5)co4)ccc3CCN2C(=O)C2CC2)cc1 (stereo not given)	none
COc1ccc(CCC(=O)N2CCN(C(=O)c3nnn4c3COC(c3ccc(C)cc3)C4)CC2)cc1 (stereo not given)	none
Cc1noc(C)c1-c1cc2c(cc(C)n2C)c(NC2CCN(C)CC2)n1	none
CCN(CC)CC(=O)Nc1sccc1C#N	none
Cc1ccc(C2=NC3(CCN(C(=O)c4n[nH]c5c4CCCC5)CC3)ON2)cc1	none
CCOc1ccc(-c2cc3ccccc3[nH]2)cc1	none
CC(NC(=O)C1CCN(C(=O)c2cccc3ccccc23)CC1)c1ccc(F)cc1 (stereo not given)	none
Cn1ncc(N2CCC(CNC(=O)c3cccc(CO)n3)C2)cc1=O (stereo not given)	none
Cc1cc(C(=O)NC2CCCCC2)c2cccc(C)c2n1	none
Cc1cc(-c2cc3c(n(Cc4cccnc4)c2=O)CCN(C(=O)CCc2ccccc2)C3)ccc1F	KDM5B inh 25µM
Cn1ccnc1SCC(=O)NC(C)(C#N)C1CC1 (stereo not given)	none
O[C@H]1[C@H](NCc2cccc(C(F)(F)F)c2)[C@@H](c2ccc(N3CCOCC3)nc2)C[C@H]1O	KDM5B inh 32µM
O=C(COc1ccccc1)N[C@H]1CO[C@H]2[C@@H]1OC[C@@H]2Nc1nccc(-c2cccs2)n1	KDM5B inh 28µM
CN(C)C[C@@H]1CN(c2ncccn2)C[C@H]1NC(=O)Cc1ccc(F)cc1	KDM5B inh 28.2µM
CC(NNC(=O)C(O)(c1ccccc1)c1ccccc1)c1ccccc1 (stereo not given)	none
CCc1ccc(-c2noc(CCC(=O)Nc3ccccc3N3CCOCC3)n2)cc1	none
Cc1noc(C)c1S(=O)(=O)Nc1cccc(C(F)(F)F)c1	none
COCCn1ccnc1C1CCN(C(=O)c2ccc3n[nH]nc3c2)CC1	none
CN(C)c1ccc(-c2nc(C3CC(=O)N(c4ccc(F)cc4)C3)no2)cc1 (stereo not given)	KDM5B inh 32µM
Nc1nc(Nc2ccccc2F)nc(-c2cc3ccccc3o2)n1	none
Cc1c(C#N)c(NC(=O)CSc2nnc(C)n2-c2ccccc2)n(Cc2ccccc2)c1C	none
COc1nc2c(cc1CNC(=O)c1cccnc1C)C(=O)N(C1CCCC1)C2	none
O=C(CSc1ccnc(=O)[nH]1)NCc1ccc(F)cc1	none
CC(C)CNC(=O)CCNC(=O)c1ccc(C(C)(C)C)cc1	none
CN(Cc1ccccc1)C(=O)c1nc2ccccn2c1CNCCOc1cccnc1	none
Cc1noc2c(NC3CCC(O)CC3)cc(-c3ccc(F)cc3)nc12 (stereo not given)	none
CC(C)Cc1ccc(C(C)NC(=O)Cn2nc(-c3ccc(F)cc3)oc2=O)cc1 (stereo not given)	none
Cc1cc(NC(=O)C2CCCN(S(=O)(=O)c3ccc4[nH]c(=O)oc4c3)C2)ccc1Br (stereo not given)	none
COc1ccccc1CNC(=O)c1ccccc1C(=O)c1cccs1	none
COc1ccc(S(=O)(=O)N2CCC(c3nc4ccccc4[nH]3)CC2)cc1	none
Cc1nn(-c2ccc(C(F)(F)F)cc2)c(C)c1[C@@H]1C=C[C@@H](NC(=O)c2ccc(N(C)C)cc2)C1	KDM5B inh 32µM
COc1ccc(-c2noc(C(=O)N3CCCC3)c2[C@H](C)O)cc1	none
Cc1cccc(OCC(=O)NC(C)C(=O)N2CCN(c3ccccn3)CC2)c1 (stereo not given)	KDM5B inh 35.5µM
O=C1Cc2cc(C(=O)CSc3nnc(-c4ccccc4Cl)o3)c(Cl)cc2N1	none
O=C(O)C1CCc2sc(C(=O)N3CCCC3)cc2C1 (stereo not given)	none
COc1ccc(Cc2nc3nccc(-c4ccsc4)n3n2)cc1	none
CN(C)C[C@@H]1CN(C)C[C@H]1NC(=O)c1nn(C)c2ccccc12	KDM5B inh 32µM
COc1ccc2nc([C@H]3CCN(Cc4ccncc4)C3)[nH]c2c1	KDM5B inh 35µM
CC(Sc1ccc2c(c1)OCCO2)C(=O)O (stereo not given)	none
Cc1sc2c(c1C)CN(C(C)C)CN2C(=O)c1ccccc1	none
COc1cccc2cc(C(=O)N(C)CCOc3cccc(Cl)c3)c(=O)oc12	none
COc1ccc(CC(=O)N[C@H]2C[C@@H](c3nc(-c4ccc(OC(F)(F)F)cc4)no3)N(C)C2)cc1	none
CC(=O)N1CCN(C(=O)c2c[nH]c3ncccc23)CC1	none
CN(CC(=O)NCc1nc(-c2ccccc2)no1)S(=O)(=O)c1ccc2ccccc2c1	none
CCS(=O)(=O)c1ccc2oc([C@H]3CCN(Cc4c[nH]c5ccccc45)C3)nc2c1	KDM5B inh 31.6µM
CN(C)c1cc(=O)c2ccnc(-c3ccc(F)c(Cl)c3)c2o1	KDM5B inh 35.5µM
O=C(c1ccc(F)cc1Cl)N1CCN(c2cc(-c3ccc(F)cc3)[nH]n2)CC1	none
CCNC(=O)N[C@@H]1C=C[C@@H](c2c(C)nn(-c3ccc(C(C)(C)C)cc3)c2C)C1	none
Cc1ccc(NC(=O)Cn2ccn3nc4c(c3c2=O)CCCC4)cc1Cl	none
Fc1ccc(NC(=S)NC2CC2)cc1	none
Cc1ccccc1-c1cc(C(=O)NCc2cccnc2)c2c(c1)N(C)CCO2	KDM5B inh 35µM
Cc1nc2ccc(NC(=O)C3CCCC3)cc2s1	none
O=C(NC1CCCc2c1[nH]c1ccccc21)c1ccncc1 (stereo not given)	none
CC(NC(C)C1CC2CCC1C2)C(=O)N(C)Cc1cccc(F)c1 (stereo not given)	none
Cc1ccc2oc(C(=O)O)c(C)c2c1	none
c1csc(-c2ccnc(N[C@H]3CO[C@H]4[C@@H]3OC[C@@H]4NCC3CCCCC3)n2)c1	KDM5B inh 40µM
C#CCOC(=O)CCC(=O)O	none
CSCC(=O)N1C[C@@H](NC(=O)Nc2ccc(F)cc2F)C[C@H]1C(=O)N[C@@H](Cc1cccs1)C(N)=O	none
O=C(CCc1ncc(-c2ccc(F)cc2F)o1)Nc1ccc(Cl)cc1Cl	none
CC(C)(C)c1ccc(NC(=O)O[C@@H]2CO[C@H]3[C@@H]2OC[C@@H]3Nc2nccc(C(C)(C)C)n2)cc1	none
Cc1ccccc1C(C)NC(=O)c1ccc2c(c1)NC(=O)CS2 (stereo not given)	none
N#Cc1cccc(C(=O)OC(c2ccccc2)c2ccccn2)c1 (stereo not given)	none
CC(=O)Oc1c(-c2ccc(NC(=O)c3ccco3)cc2)c(C2CC2)nn1-c1cccc(C)c1	KDM5B inh 31.6µM
Cc1nccn1CC(=O)NCC1CCN(c2cc(-c3ccc(Cl)cc3)[nH]n2)CC1	none
CN(C)c1ccc(SSc2ccc(N(C)C)cc2)cc1	none
COCCn1cnc2ccc(-c3ccccc3Oc3ccccc3)nc2c1=O	none
CCc1ccc(NC(=O)c2ccc(Cn3ccn4nc5c(c4c3=O)CCCC5)cc2)cc1	none

Screens from PubChem BioAssay.
